Several values for one entry are separate records, joined by “and”; a condition that tells them apart may be missing. Equal values may be shown once. Inconclusive results are not listed. Activity calls are given as the source filed them. Calls come from the whole dose curve; as a rule, active = well fitted inhibition curve with a large enough effect; inconclusive = small, poorly fitted or top-dose-only effect; inactive = flat fitted curve, though single readings scatter.
What follows are compounds tested against Galactokinase (Homo sapiens) (UniProt P51570) (assay: qHTS for Inhibitors of Human Galactokinase (GALK): Confirmation Assay for SAR round 4). Settings: recombinant GALK, ADP-Glo luminescence, 1 h; series mostly up to 57.5 µM; activity, negative = inhibition: at the top concentration.
Galactokinase (Homo sapiens), sequence (P51570 whole entry, looked up): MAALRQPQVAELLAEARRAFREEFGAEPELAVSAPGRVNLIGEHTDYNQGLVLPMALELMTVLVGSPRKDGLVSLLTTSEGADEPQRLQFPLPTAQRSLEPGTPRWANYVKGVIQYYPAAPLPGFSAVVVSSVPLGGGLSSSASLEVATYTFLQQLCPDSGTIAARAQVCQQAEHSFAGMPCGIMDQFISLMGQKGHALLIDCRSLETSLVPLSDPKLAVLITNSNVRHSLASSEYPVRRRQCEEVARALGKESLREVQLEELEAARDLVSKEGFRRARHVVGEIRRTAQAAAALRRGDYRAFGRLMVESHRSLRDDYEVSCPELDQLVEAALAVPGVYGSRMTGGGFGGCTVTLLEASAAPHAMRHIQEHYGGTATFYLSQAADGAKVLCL
Excerpt: Inherited deficiency of galactose-1-phosphate uridyltransferase (GALT) can result in a potentially lethal disorder called Classic Galactosemia (OMIM 230400). Several lines of evidence indicate that an elevated level of galactose-1-phosphate (gal-1-p), the product of galactokinase (GALK), is a major, if not sole, pathogenic mechanism in patients with classic galactosemia. Therefore, finding inhibitors of GALK is a potential novel therapy for this inherent metabolic disease and is the long term goal of this project. Active compounds observed in the qHTS GALK assay (AID: 1868) were cherry picked and re-screened for validation. GALK (provided by Kent Lai) was assayed using ATP and D-(+)-Galactose (Sigma-Aldrich cat# G0750) as substrates. Promega ADP-Glo technology was used to detect the ADP product formed after the kinase reaction. Kinase reactions with and without GALK were used as negative and positive controls together with Protein Tyrosine Phosphatase CD45 inhibitor (EMD Bioscience cat# 540215) which is shown to inhibit GALK activity. Decrease in activity corresponds to inhibition of the enzyme, the desired outcome for this assay. NIH Molecular Libraries Probe Production Network [MLPCN] NIH Chemical Genomics Center [NCGC] Grant: R03 MH085689-01 PI Name: Kent Lai, University of Utah
Two uL/well of ATP-buffer solution (35 uM ATP, 20mM HEPES pH8.0, 5 mM MgCl2, 60 mM NaCl, 1 mM DTT, 0.01% BSA final concentration) was dispensed into 1536-well, assay plates (Greiner, solid white medium-binding plates) with Aurora Discovery BioRAPTR Flying Reagent Dispenser (FRD; Beckton-Dickenson). Compound and control solution (23 nL) was transferred to the assay plate using the Kalypsys 1536-pin tool apparatus. Half uL/well GALK-galactose solution (5 nM GALK, 100 uM galactose, 20 mM HEPES pH8.0, 5 mM MgCl2, 60 mM NaCl, 1 mM DTT, 0.01% BSA final concentration) was then added using the FRD yielding a total kinase reaction volume of 2.5 uL/ well. After 1 hour of room temperature incubation, 2.5 uL ADP-Glo reagent A was added and incubated for 15 min. Five micorliter of ADP-Glo reagent B was then added per well and incubated for additional 15 min at room temperature. Luminescence was detected with the ViewLux plate reader (Perkin Elmer, Waltham, MA) using a 1 sec exposure time and 2x binning.

SMILES | Potency | activity, negative = inhibition
O=C1CCCC2=C1C(c1ccccc1Br)N=C(Nc1nc3ccccc3o1)N2 (stereo not given) | 4.32 µM (active) | 
CC1=C(C(=O)Nc2noc3ccccc23)C(c2nn(C)cc2Cl)N=C(Nc2nc3ccccc3o2)N1 (stereo not given) |  | -1.71% (inactive)
CC1=C(C(=O)Nc2nc3ccccc3s2)C(c2[nH]ncc2Cl)N=C(Nc2nc3ccccc3o2)N1 (stereo not given) |  | -7.24% (inactive)
CC1=C(C(=O)Nc2nncs2)C(c2[nH]ncc2Cl)N=C(Nc2nc3ccccc3o2)N1 (stereo not given) | 7.69 µM (active) | 
CC1=C(C(=O)Nc2ccon2)C2(CCCC2)N=C(Nc2nc3ccccc3o2)N1 | 7.69 µM (active) | 
O=C1C2=C(CN1Cc1ccccc1)NC(Nc1nc3ccccc3o1)=NC2c1ccccc1Cl (stereo not given) |  | -0.242% (inactive)
O=C1CCCC2=C1C(c1ccncc1Cl)N=C(Nc1nc3ccccc3o1)N2 (stereo not given) | 10.9 µM (active) | 
CNC(=O)C1=C(C)NC(Nc2nc3ccccc3o2)=NC12CCCC2 |  | -10.4% (inactive)
O=C1CCCC2=C1C(c1[nH]ncc1Br)N=C(Nc1nc3ccccc3o1)N2 (stereo not given) | 15.3 µM (active) | 
CC1=C(C(=O)Nc2nc3ccccc3s2)C(c2nn(C)cc2Cl)N=C(Nc2nc3ccccc3o2)N1 (stereo not given) |  | -5.67% (inactive)
CC(C)CN1CC2=C(C1=O)C(c1ccccc1Cl)N=C(Nc1nc3ccccc3o1)N2 (stereo not given) |  | -14.9% (inactive)
O=C1C2=C(CN1c1ccccc1)NC(Nc1nc3ccccc3o1)=NC2c1ccccc1Cl (stereo not given) |  | -7.05% (inactive)
CC1=C(C(=O)Nc2nc3ccccc3s2)C2(CCCC2)N=C(Nc2nc3ccccc3o2)N1 |  | -18.2% (inactive)
O=C1CCCC2=C1C(c1ccccc1I)N=C(Nc1nc3ccccc3o1)N2 (stereo not given) | 3.06 µM (active) | 
O=C1CCCC2=C1C(c1[nH]ncc1Cl)N=C(Nc1nc3ccccc3o1)N2 (stereo not given) | 5.44 µM (active) and 6.85 µM (active) | 
CC1=C(C(=O)NC2CCCC2)C(c2[nH]ncc2Cl)N=C(Nc2nc3ccccc3o2)N1 (stereo not given) |  | -11.9% (inactive)
CC1=C(C(=O)Nc2ccon2)C(c2ccccc2Br)N=C(Nc2nc3ccccc3o2)N1 (stereo not given) | 7.69 µM (active) | 
CC1=C(C(=O)Nc2noc3ccccc23)C2(CCCC2)N=C(Nc2nc3ccccc3o2)N1 |  | -1.57% (inactive)
O=C1CCCC2=C1C(c1ccccc1Cl)N=C(Nc1nc3ccccc3o1)N2 (stereo not given) | 13.7 µM (active) | 
CC1=C(C(=O)Nc2ccc(Cl)cc2)C(c2ccccc2Br)N=C(Nc2nc3ccccc3o2)N1 (stereo not given) |  | -26.9% (inactive)
